From PubChem BioAssay (Tox21)
Inconclusive results are not listed. A call without a number means that no potency is given here. Active and inactive are the calls of the source. Calls follow the shape of the dose curve; as a rule, active = well fitted activation curve with a large enough effect in the repeat runs; inconclusive = weak or mixed curves; inactive = flat fitted curve, though single readings scatter.

Assay: A CellTox Green Cytotoxicity Assay to monitor cytotoxicity in HEK293 cells - 24 hour (AID 1224875); also: nearly all actives have a fitted effect of over 45% in size
Conditions: CellTox Green fluorescence; series mostly up to 76.8 µM
Description: National Center for Advancing Translational Sciences [NCATS]
NIH Chemical Genomics Center [NCGC]
U.S. Environmental Protection Agency [EPA]
National Institutes of Environmental Health Sciences [NIEHS]
National Toxicology Program [NTP]
Cell-based models are critical for drug discovery. Determining the natural cytotoxic effects resulting from test compounds is an essential research activity. A CellTox Green Cytotoxicity Assay to monitor cytotoxicity in real time of continues cell culture during 40 hours of the compound treatment was used to screen Tox21 10K library compounds in Hek293 cells. CellTox Green Cytotoxicity Assay is a nonlytic, homogeneous, biofluorescent method to measure cytotoxicity in cell culture after experimental manipulation. The assay system uses a proprietary asymmetric cyanine dye that is excluded from viable cells but preferentially stains the dead cell's DNA. […] Viable cells produce no appreciable increases in fluorescence. Therefore, the fluorescence signal produced by the binding interaction with dead cell DNA is proportional to cytotoxicity.
The mixture of Hek293 cell suspension and reagents were dispensed at 600cells/6 ul/well in 1536-well tissue culture treated black solid bottom plates using a Multidrop dispenser. After the assay plates were incubated at a 37 C/5% CO2 incubator for 5 hours, 23 nL of compounds dissolved in DMSO, positive and negative controls was transferred to the assay plate by a pintool work station. The plates were incubated at 37 C for 40 hours. The fluorescence intensity were measured at 0h, 8h, 16h, 24h, 32h and 40h time points using ViewLux plate reader during compound treatment.
Potency is read from the fitted curve at half-maximal effect.

| SMILES | Potency |
| --- | --- |
| N#CCc1ccccc1 | inactive |
| CC(=O)NC1CCSC1=O (stereo not given) | inactive |
| ClP(Cl)(Cl)(Cl)Cl | inactive |
| CCOC(=O)COc1cc(-c2nn(C)c(OC(F)F)c2Cl)c(F)cc1Cl | inactive |
| CCCCCCC#N | inactive |
| CCCCNP(N)(N)=S | inactive |
| II | 38.9 µM (active) |
| [O-][Cl+]O | inactive |
| N#C/C(N)=C(/N)C#N | inactive |
| C[N+](C)(C)CCCl | inactive |
| CC(=O)[C@H]1CC[C@H]2[C@@H]3CC[C@H]4C[C@](C)(O)CC[C@]4(C)[C@H]3CC[C@]12C | inactive |
| CC1CC(CC2CCC(N)C(C)C2)CCC1N (stereo not given) | 62.7 µM (active) |
| Clc1cccc(SC2CCNCC2)n1 | inactive |
| C=CCC1([C@H](C)CCC)C(=O)NC(=O)NC1=O | inactive |
| COc1cc(CC(C)N)cc2c1OCO2 (stereo not given) | inactive |
| C[C@@H]1CC[C@H]2[C@@H](C)C(=O)O[C@@H]3O[C@@]4(C)CC[C@@H]1[C@]32OO4 | inactive |
| CN(N=O)c1ccc([N+](=O)[O-])cc1 | inactive |
| CC(c1ccc(O)cc1)(c1ccc(O)cc1)c1ccc(O)cc1 | inactive |
| O=Cc1ccc(Cl)cc1Cl | inactive |
| O=S1(=O)OC(c2cc(Br)c(O)c(Br)c2)(c2cc(Br)c(O)c(Br)c2)c2ccccc21 | inactive |

| SMILES | Potency |
| --- | --- |
| O=C(CBr)OCc1ccccc1 | inactive |
| C=CC(=O)OCC(C)C | inactive |
| O=[N+]([O-])c1cc(C(F)(F)F)cc([N+](=O)[O-])c1Cl | inactive |
| CCCC(=O)Cl | inactive |
| CC(O)(CS(=O)(=O)c1ccc(F)cc1)C(=O)Nc1ccc(C#N)c(C(F)(F)F)c1 (stereo not given) | inactive |
| CC(Cl)Cl | inactive |
| CCCN(CCC)c1c([N+](=O)[O-])cc(S(C)(=O)=O)cc1[N+](=O)[O-] | inactive |
| O=C1C(=O)c2cccc3cccc1c23 | inactive |
| CC1(C)CCC(Cc2ccc(Cl)cc2)C1(O)Cn1cncn1 (stereo not given) | inactive |
| Nc1nc(=S)[nH][nH]1 | inactive |
| Cn1cc[n+](C)c1 (tested in a mixture with another compound) | inactive |
| C#CCOC(C(=O)OCCN(C)C)(c1ccccc1)c1ccccc1 | inactive |
| Cn1sc(Cl)cc1=O | inactive |
| [CH3][Sn]([CH3])([Cl])[Cl] | inactive |
| CCCN(CCCl)c1c([N+](=O)[O-])cc(C(F)(F)F)cc1[N+](=O)[O-] | inactive |
| O=[N+]([O-])c1ccc(F)c([N+](=O)[O-])c1 | inactive |
| O=[Se]=O | inactive |
| O=[N+]([O-])C(Br)(CO)CO | inactive |
| CO/N=C(/C(=O)OC)c1ccccc1COc1ccccc1C | inactive |
| CC(C)(C)c1cc([N+](=O)[O-])cc([N+](=O)[O-])c1O | inactive |
